Measurements as given in PubChem BioAssay (NCI).
About 83,000 compounds went through this panel and 20% of them were active in at least one assay; those are over-represented in the sample as a whole.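 Values shown are percent growth following 48 h exposure of cells in 96-well plates to a single concentration of compound; below 10 was considered active.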 Activity calls are given as the source filed them.

Tests used:
Assay in all cases: NCI-60 one-dose screen, 48 h (100 = growth as untreated, 0 = no growth, -100 = all killed)
[1] = system: HCT-15 colon; conditions: 10 µM unless noted
[2] = system: HT29 colon; conditions: 10 µM unless noted
[3] = system: SNB-75 CNS; conditions: 10 µM unless noted
[4] = system: SNB-19 CNS; conditions: 10 µM unless noted
[5] = system: U251 CNS; conditions: 10 µM unless noted
[6] = system: PC-3 prostate; conditions: 10 µM unless noted
[7] = system: SK-MEL-5 melanoma; conditions: 10 µM unless noted
[8] = system: UACC-62 melanoma; conditions: 10 µM unless noted
[9] = system: LOX IMVI melanoma; conditions: 10 µM
[10] = system: SK-MEL-28 melanoma; conditions: 10 µM unless noted
[11] = system: SK-MEL-2 melanoma; conditions: 10 µM unless noted
[12] = system: EKVX NSCLC; conditions: 10 µM unless noted
[13] = system: SN12C renal; conditions: 10 µM unless noted
[14] = system: UO-31 renal; conditions: 10 µM unless noted
[15] = system: TK-10 renal; conditions: 10 µM unless noted
[16] = system: ACHN renal; conditions: 10 µM unless noted
[17] = system: CAKI-1 renal; conditions: 10 µM unless noted
[18] = system: A498 renal; conditions: 10 µM unless noted
[19] = system: CCRF-CEM leukemia; conditions: 10 µM unless noted
[20] = system: MOLT-4 leukemia; conditions: 10 µM unless noted

Measured: growth

CCCCCC/C=C\CCCCCCCCCc1cc(O)cc(OC)c1O
inactive: [4] 24% | [5] 10.2% | [10] 24% | [12] 14.5% | [15] 24.3% | [16] 12.7%
active: [1] 3.68% | [2] 8.67% | [3] 6.11% | [6] 1.77% | [7] -29% | [8] 6.32% | [9] -86.3% | [11] -25.5% | [13] 8.94% | [14] -19.1% | [17] -29.1% | [18] -18.5% | [19] -0.181% | [20] 2.69%

CCN(C(=O)Nc1ccccc1Cl)c1ccccc1
inactive: [1] 94.1% | [2] 101% | [3] 117% | [4] 103% | [5] 96.8% | [6] 94.6% | [7] 101% | [8] 104% | [9] 96.5% | [10] 113% | [11] 114% | [12] 111% | [13] 113% | [14] 91.4% | [15] 121% | [16] 96.2% | [17] 96.2% | [18] 102% | [19] 110%

COC1OC(CO)C(OC)C(O)C1O (stereo not given)
inactive: [1] 100% | [2] 110% | [3] 103% | [4] 105% | [5] 99.6% | [6] 103% | [7] 103% | [8] 96.2% | [9] 95.6% | [10] 95.9% | [11] 111% | [12] 103% | [13] 104% | [14] 92.5% | [15] 110% | [16] 104% | [17] 105% | [18] 92.7% | [19] 102%

CCOC(=O)c1c(C)[nH]c(C)c1C=O
inactive: [1] 107% | [2] 107% | [3] 94.2% | [4] 97.1% | [5] 88.2% | [6] 82.7% | [7] 101% | [8] 91.2% | [9] 97.9% | [10] 109% | [11] 102% | [12] 102% | [13] 95.8% | [14] 104% | [15] 95.9% | [16] 102% | [17] 99.8% | [18] 92% | [19] 79.8%

NC(=S)N/N=C/c1ccc(OC(=O)COc2ccc(Cl)cc2)cn1
inactive: [1] 70.6% | [2] 79.3% | [3] 44.9% | [4] 72.9% | [5] 32.6% | [6] 64.3% | [7] 30.7% | [9] 23.8% | [10] 76.5% | [11] 62.8% | [12] 93.6% | [13] 28.2% | [14] 24.9% | [15] 74.9% | [16] 12.5% | [18] 57.3% | [19] 18.6% | [20] 16.5%
active: [8] 8.53% | [17] 0.332%

C=CC(C)C(C)(C)O (stereo not given)
inactive: [1] 104% | [2] 101% | [3] 101% | [4] 109% | [5] 103% | [6] 100% | [7] 107% | [8] 102% | [9] 99.2% | [10] 113% | [11] 100% | [12] 105% | [13] 109% | [14] 87.2% | [15] 104% | [16] 106% | [17] 94.5% | [18] 91.4%

O=C(c1cccc(C(=O)c2ccc3c4c(cccc24)C(=O)N(c2ccccc2)C3=O)c1)c1ccc2c3c(cccc13)C(=O)N(c1ccccc1)C2=O
inactive: [1] 101% | [2] 106% | [3] 93.4% | [4] 111% | [5] 89.3% | [6] 82.3% | [7] 84.4% | [8] 84.7% | [9] 91.2% | [10] 109% | [11] 111% | [12] 104% | [13] 92.4% | [14] 89.8% | [15] 115% | [16] 102% | [17] 100% | [18] 86.7% | [19] 89.9% | [20] 90.9%

c1ccc(Oc2c3ccccc3nc3ccccc23)cc1
inactive: [1] 14.6% | [3] 41.5% | [4] 91.9% | [5] 11.7% | [6] 20.1% | [7] 13.6% | [8] 45.7% | [9] 31.3% | [10] 61.2% | [11] 39.9% | [12] 62.1% | [13] 24.3% | [14] 43.8% | [15] 57.6% | [16] 31.9% | [18] 33% | [19] 14.2% | [20] 14.5%
active: [2] 2.51% | [17] -20.4%

CC(=O)Nc1ccc(/C=C2\SC(=S)N(/C=C(\C(C)=O)C(N)=O)C2=O)cc1
inactive: [1] 98.2% | [2] 97.4% | [3] 82.4% | [4] 100% | [5] 90.3% | [6] 78.5% | [7] 88.7% | [8] 87.6% | [9] 78.3% | [10] 93.4% | [11] 87.7% | [12] 94.2% | [13] 95.5% | [14] 68.4% | [15] 97.4% | [16] 97.8% | [17] 98.3% | [18] 101% | [19] 91.1%

Nc1ccc2c(c1)Cc1cc(N)c(N)cc1-2
inactive: [1] 108% | [2] 95.9% | [3] 96% | [4] 95.6% | [5] 86% | [6] 96.3% | [7] 93.4% | [8] 94% | [9] 97% | [10] 107% | [11] 88.8% | [12] 88.6% | [13] 93.3% | [14] 91.4% | [15] 119% | [16] 101% | [17] 102% | [18] 98.8% | [19] 105%

O=C1NC(=O)/C(=C\c2ccncc2)N1
inactive: [1] 98.7% | [2] 99.7% | [3] 92% | [4] 101% | [5] 100% | [6] 96.3% | [7] 97.2% | [8] 95.8% | [9] 100% | [10] 101% | [11] 104% | [12] 95.5% | [13] 95.9% | [14] 95.5% | [15] 105% | [16] 97.9% | [17] 100% | [18] 94.1% | [19] 105%

Nc1nc(Cl)cc(Cl)n1
inactive: [1] 102% | [2] 86.8% | [3] 91.4% | [4] 113% | [5] 102% | [6] 98.5% | [7] 98.8% | [8] 107% | [9] 92.5% | [10] 119% | [11] 96% | [12] 103% | [13] 110% | [14] 95.2% | [15] 93.6% | [16] 105% | [17] 102% | [18] 118% | [19] 108%

CCOP(=O)(NC(c1ccccc1)c1ccccc1)OCC
inactive: [1] 117% | [2] 107% | [3] 88.7% | [4] 102% | [5] 105% | [6] 82.6% | [7] 105% | [8] 114% | [9] 93.1% | [10] 106% | [11] 109% | [12] 109% | [13] 146% | [14] 84.4% | [15] 112% | [16] 103% | [17] 93% | [18] 102% | [19] 103% | [20] 106%

O=C(NCc1ccccc1)/C(=C/c1ccccc1)NC(=O)c1ccccc1
inactive: [1] 106% | [2] 92.9% | [3] 98.1% | [4] 97.1% | [5] 93.4% | [6] 88.5% | [7] 97.5% | [8] 93.5% | [9] 98.3% | [10] 117% | [11] 102% | [12] 103% | [13] 100% | [14] 92% | [15] 108% | [16] 104% | [17] 103% | [18] 90.9% | [19] 94.4%

CC(=O)N=c1ccc2nc3c(cc(N)c4ccccc43)oc-2c1
active: [1] -75.5% | [2] 1.15% | [4] -11.1% | [5] -73.7% | [6] 2.46% | [7] -100% | [8] -61.2% | [9] -74.3% | [10] -2.3% | [11] -42.4% | [12] 2.37% | [13] -72.8% | [14] -43.9% | [17] -23.1% | [19] -11.5% | [20] -37.2%
inactive: [3] 34% | [15] 47.6% | [16] 32.5% | [18] 80.5%

CCOC(=O)C1(N)CCCCC1
inactive: [1] 112% | [2] 104% | [3] 91.8% | [4] 96.5% | [5] 99.1% | [6] 96.6% | [7] 106% | [8] 105% | [9] 102% | [10] 165% | [11] 106% | [12] 97.5% | [13] 93.1% | [14] 79.6% | [15] 96.3% | [16] 104% | [17] 88.2% | [18] 173% | [19] 98.1% | [20] 107%

CC(=O)C1C(=O)C(=O)N(c2cccc([N+](=O)[O-])c2)C1=O (stereo not given)
inactive: [1] 102% | [2] 105% | [3] 93.9% | [4] 104% | [5] 97.3% | [6] 98.2% | [7] 107% | [8] 100% | [9] 105% | [10] 107% | [11] 114% | [12] 108% | [13] 101% | [14] 105% | [15] 125% | [16] 104% | [17] 102% | [18] 79.2% | [19] 106% | [20] 101%
